Screening results (PubChem)
Coupling enz: counter-screen for Giardia aldolase inhibitors: coupling enzyme system; coupling enzyme system counterscreen, AmpLite Red fluorescence; activity change, negative = inhibition, % at 58.2 µM, hits read low; 0.67% of 290,000 active; AID 2472; in the data active = activity change below about -30%
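Coupling enzymes only (glyceraldehyde-3-phosphate) + compound, at 57.5 uM final, 10 min RT; add substrate/coupling/AmpLite Red mix, 20 min RT; fluorescence ex 525/em 598 nm. Actives flag coupling-system interference.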
GoLoco inh red: inhibitors of human Gai1-RGS12 GoLoco interaction (red fluorophore); 0.44% of 230,000 active; Potency, µM (doses to about 61.6 µM), for the others: at the top dose activity, negative = inhibition, actives largely listed as inhibitors; P63096; AID 880; Gai1:RGS12 GoLoco peptide FP, rhodamine, 10 min; active = well fitted inhibition curve with a large enough effect, not every such curve was filed as active; inactive = no such curve, though single readings can be large or run the other way; also: potency is read from the fitted curve at half-maximal effect; nearly all actives have a fitted effect of over 30% in size
Target sequence (P63096 whole entry, looked up): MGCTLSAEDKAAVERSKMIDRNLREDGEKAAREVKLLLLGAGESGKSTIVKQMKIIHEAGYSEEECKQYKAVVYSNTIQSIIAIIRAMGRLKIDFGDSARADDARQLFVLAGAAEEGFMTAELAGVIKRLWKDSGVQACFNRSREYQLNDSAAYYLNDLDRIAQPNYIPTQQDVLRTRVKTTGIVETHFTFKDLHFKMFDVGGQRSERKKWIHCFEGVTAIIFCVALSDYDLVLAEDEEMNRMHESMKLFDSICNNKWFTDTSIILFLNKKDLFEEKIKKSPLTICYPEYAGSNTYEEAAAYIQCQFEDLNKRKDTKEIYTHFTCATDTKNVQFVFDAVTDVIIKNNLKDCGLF
TexasRed fluor: counter-screen for TRb-SRC2 inhibitors: fluorescence interference | TRb/SRC2 Texas Red total fluorescence interference | Potency, µM (doses to about 106 µM), for inactives: at the highest dose fluorescence change, negative = quenching | 0.29% of 280,000 active; active = well fitted curve in either direction with a large enough effect; inconclusive = small, poorly fitted or top-dose-only effect; also: potency is read from the fitted curve at half-maximal effect
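Flags fluorescent or light-absorbing compounds by total fluorescence, S + 2P, at 555 nm excitation and 632 nm emission. Mixture: 20 nM Texas Red SRC2 peptide, 0.6 uM human TRb LBD, 1 uM T3, 5% DMSO; compound exposure 5 h at ambient temperature.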
TRb-SRC2 inh: disrupts binding of human TR beta to SRC2 | P10828 | TRbeta-SRC2 peptide binding, fluorescence polarization; receptor liganded with 1 µM T3 | Potency, µM (top dose mostly 106 µM), for the others: top-dose activity change, negative = inhibition, hits mostly inhibitors | 0.065% of 280,000 active | AID 1469; active = well fitted inhibition curve with a large enough effect; inconclusive = small, poorly fitted or top-dose-only effect, or effect the other way;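 also: potency is read from the fitted curve at half-maximal effect; plate controls were bound peptide for no effect and peptide without receptor for full effect; nearly all actives have a fitted effect of over 50% in size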
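Quantitative HTS by FP: 0.6 uM TRb LBD, 20 nM labeled SRC2 20-mer, 1 uM T3, 5% DMSO; 5 hr ambient incubation; % activity per concentration and potencies from concentration series.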
An asterisk follows results filed as active; ! = a repeat was not active; [ ] = another dose, or the depositor's remark. The list is not random: actives were taken first. Their share in the collection is about 0.93%. Unless noted, % is scaled to controls: 0 for no effect and ±100 for the full control effect.

Screening Cc1ccc(C(=O)NC(Cc2c[nH]c3ccccc23)C(=O)O)cc1 (configuration not stated) returned Coupling enz 7, GoLoco inh red 6%, TexasRed fluor -1% and TRb-SRC2 inh -3%.
For O=S(=O)(Nc1cccc2cccnc12)c1ccccc1 the results were Coupling enz -39*!, TexasRed fluor 0% and TRb-SRC2 inh -8%.
For CC(=O)OC(C(=O)c1ccccc1)c1ccccc1 (configuration not stated) the results were GoLoco inh red 16µM*, TexasRed fluor -1% and TRb-SRC2 inh -1%.
For O=S(=O)(Nc1c(S(=O)(=O)c2ccccc2)c2nc3ccccc3nc2n1C1CCCCC1)c1ccccc1 the results were Coupling enz -53*, GoLoco inh red -3%, TexasRed fluor -1% and TRb-SRC2 inh inconclusive.
For N#CC1=C(N)C(C#N)(C#N)C(c2cccnc2)C2CC(c3ccccc3)CC=C12 (configuration not stated) the results were Coupling enz 3, GoLoco inh red 6%, TexasRed fluor 1% and TRb-SRC2 inh -15%.
For COCCNC(=O)CSc1nc2ccc(N3CCOCC3)cc2c(=O)n1Cc1ccc(OC)cc1 the results were Coupling enz -39*, GoLoco inh red -4%, TexasRed fluor -2% and TRb-SRC2 inh 6%.
For OCc1cccc(Oc2ccccc2)c1 the results were TexasRed fluor -2%[201 µM] and TRb-SRC2 inh 3%[201 µM].
CC(CCO)Nc1nc2c(c(=O)n(C)c(=O)n2C)n1Cc1ccc(Br)cc1 (configuration not stated) was read as TexasRed fluor 0.0071µM*[quencher] and TRb-SRC2 inh -21%.
For c1ccc(-c2cnc(CSc3nnc4ccccn34)o2)cc1 the results were Coupling enz -37*, GoLoco inh red 4%, TexasRed fluor 3% and TRb-SRC2 inh 6%.
Screening O=C(Cn1c(=O)n(CCc2ccccc2)c(=O)c2c3c(sc21)CCCC3)Nc1ccc(F)c(F)c1 returned TexasRed fluor 2% and TRb-SRC2 inh -1%.
O=C(Cc1csc(N2CCOCC2)n1)N/N=C/c1ccc(O)c(O)c1O was read as Coupling enz -61*, GoLoco inh red 2%, TexasRed fluor -5% and TRb-SRC2 inh 2%.
For CC(C)c1ccc(S(=O)(=O)/N=C2/C=CC(=O)c3ccccc32)cc1 the results were Coupling enz -53*, GoLoco inh red 11%, TexasRed fluor -6% and TRb-SRC2 inh inconclusive.
COC(=O)C(/C=C/C(C)Cc1cc(Br)cc(OCc2ccccc2)c1OC)OCc1ccccc1 (configuration not stated) was read as Coupling enz 2, TexasRed fluor -5%[11.2 µM] and TRb-SRC2 inh 4%[11.2 µM].
Oc1ccc2c(ccc3[nH]cnc32)c1 was read as Coupling enz -8, GoLoco inh red 8%, TexasRed fluor -6% and TRb-SRC2 inh -3%.
Screening Fc1ccccc1NC(=S)Nc1cccc2cnccc12 returned Coupling enz -32*, GoLoco inh red 5%, TexasRed fluor -5% and TRb-SRC2 inh -8%.
COc1ccc(NC(=O)Cn2c(=O)c3ccccc3n3nncc23)cc1Cl was read as TexasRed fluor 0% and TRb-SRC2 inh -2%.
Cc1ccc2oc3c(c(=O)c2c1)C(c1ccc(O)cc1)N(CCCN(C)C)C3=O (configuration not stated) was read as TexasRed fluor 5.6e-05µM*[quencher] and TRb-SRC2 inh -18%.
`CC(=O)c1ccc(NC(=O)CN2CCN(CC(=O)Nc3ccc(C(C)=O)cc3)CC2)cc1` gave Coupling enz -1.
Screening Cc1ccc(Cl)cc1N1C(=O)N(Cc2ccc(C#N)cc2)c2ccccc2S1(=O)=O returned TexasRed fluor -1% and TRb-SRC2 inh 0%.
Cc1ccc(-n2nc(C)c3c(C(=O)NCc4ccccc4)cc(C4CC4)nc32)cc1 was read as TexasRed fluor -29% and TRb-SRC2 inh 3%.
Screening Nc1nc(SCCc2ccccc2)c2[nH]cnc2n1 returned GoLoco inh red 7%[14.2 µM].
Screening CC1CCn2c(nc3cc(C(=O)NCc4ccccc4)ccc32)C1 (configuration not stated) returned TexasRed fluor -1% and TRb-SRC2 inh -1%.
`O=C(O)c1cccnc1C(=O)O` gave Coupling enz -63*, GoLoco inh red 8%, TexasRed fluor -5% and TRb-SRC2 inh 5%.
CCN(c1ccccc1)c1nc(=O)c2cccnc2s1 was read as Coupling enz 2, GoLoco inh red -1%, TexasRed fluor -3% and TRb-SRC2 inh -2%.
`CC(C)Cn1c(N)c(C(=O)NCC2CCCO2)c2nc3ccccc3nc21` (configuration not stated) gave Coupling enz -47*, GoLoco inh red -2%, TexasRed fluor -6% and TRb-SRC2 inh -24%.
`CCOC(=O)c1c(C)oc2c1c(C=NCC1CCCO1)c(O)c1ccccc12` (configuration not stated) gave Coupling enz -9, GoLoco inh red 9%, TexasRed fluor 3% and TRb-SRC2 inh 1%.
Screening Cc1ccc(NC(=O)[C@@H](c2ccccc2)N2Cc3ccccc3C2=O)cc1F returned TexasRed fluor -5% and TRb-SRC2 inh 2%.
For CC(=O)N(Cc1ccc(F)cc1)c1cccc(C)c1C the results were Coupling enz 0, GoLoco inh red -3%, TexasRed fluor -4% and TRb-SRC2 inh -8%.
For CCCSc1cc(NCCOC(C)=O)c([N+](=O)[O-])c2nonc12 the results were Coupling enz -39*, GoLoco inh red -12%, TexasRed fluor -1% and TRb-SRC2 inh 0%.
CC(=O)Nc1ccc(S(=O)(=O)N2CCC(n3c(C)nc4cccnc43)CC2)cc1 was read as TexasRed fluor 1% and TRb-SRC2 inh 3%.
Screening COc1ccc(OCC(=O)NCC(c2ccc(OC)cc2)N2CCOCC2)cc1 (configuration not stated) returned TexasRed fluor 89µM*[quencher] and TRb-SRC2 inh -25%.
For N#CC1=C2SCN(C3CCCCC3)CN2C(=O)CC1c1ccc(Br)cc1 (configuration not stated) the results were TexasRed fluor 0% and TRb-SRC2 inh 6%.
For CCCCOc1ccc(N=Cc2cccs2)cc1 the results were Coupling enz 4, GoLoco inh red 9%, TexasRed fluor -2% and TRb-SRC2 inh -6%.
Screening COc1cc(C)c(CNc2ccc(OC)c(OC)c2)cc1C returned Coupling enz -31*, GoLoco inh red 15%, TexasRed fluor 6% and TRb-SRC2 inh -19%.
Screening CCO/C=C1/C(=O)N(C)C(=O)c2cc(OC)ccc21 returned Coupling enz -43*, GoLoco inh red -10%, TexasRed fluor -2% and TRb-SRC2 inh -6%.
